How the values were obtained:
Experiment in all cases: PBM binding z-score (relative to random genomic background probes); higher = stronger binding; sequences stand for … in GC…GCGATTGACAGCGTAGAATGAAGG
[1] = system: PPARg:RXRa DBDmut IVT, anti-RXR (DBD mutation: RXRa K156A/R161A, NR concentration 270 nM, RXRa partner concentration 90 nM)
Procedure, shortened: (§1)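 Binding buffer was PBS pH 7.4 with 2% milk, 0.02% Triton X-100, 1 mM DTT, 0.2 mg/mL BSA and 0.4 mg/ml salmon testes DNA. In it, ligand-free nuclear receptor dimers were incubated 1 h on custom Agilent 4×180K protein-binding microarrays carrying double-stranded probes. Antibodies against each partner (one per run) detected binding, and z-scores were calculated against random background probes after regression normalization of scanned fluorescence.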

[2] = system: PPARg:RXRa IVT, anti-PPARg (NR concentration 270 nM, RXRa partner concentration 90 nM)
Procedure, shortened: as §1

[3] = system: PPARg DBDmut:RXRa IVT, anti-PPARg (DBD mutation: PPARg1 K132A/R137A, NR concentration 270 nM, RXRa partner concentration 90 nM)
Procedure, shortened: as §1

[4] = system: PPARg DBDmut IVT, anti-PPARg (DBD mutation: PPARg1 K132A/R137A, NR concentration 270 nM)
Procedure, shortened: as §1

[5] = system: PPARg homodimer (NR concentration 180 nM)
Procedure, shortened: as §1

[6] = system: PXR:RXRa (NR concentration 270 nM, RXRa partner concentration 90 nM)
Procedure, shortened: as §1

[7] = system: PXR homodimer (NR concentration 270 nM)
Procedure, shortened: as §1

[8] = system: RARa:RXR (NR concentration 270 nM, RXRa partner concentration 90 nM)
Procedure, shortened: as §1

[9] = system: RARa homodimer (NR concentration 270 nM)
Procedure, shortened: as §1

[10] = system: RARb:RXRa (NR concentration 270 nM, RXRa partner concentration 90 nM)
Procedure, shortened: as §1

[11] = system: RARb homodimer (NR concentration 270 nM)
Procedure, shortened: as §1

[12] = system: RARg:RXRa (NR concentration 270 nM, RXRa partner concentration 90 nM)
Procedure, shortened: as §1

[13] = system: RARg homodimer (NR concentration 270 nM)
Procedure, shortened: as §1

[14] = system: RXRa DBDmut IVT, anti-RXR (DBD mutation: RXRa K156A/R161A, NR concentration 90 nM)
Procedure, shortened: as §1

[15] = system: RXRa homodimer (NR concentration 180 nM)
Procedure, shortened: as §1

[16] = system: THRa:RXRa (NR concentration 90 nM, RXRa partner concentration 90 nM)
Procedure, shortened: as §1

[17] = system: THRa homodimer (NR concentration 90 nM)
Procedure, shortened: as §1

[18] = system: VDR homodimer (NR concentration 270 nM)
Procedure, shortened: as §1

| Sequence | PBM binding z-score [1] | PBM binding z-score [2] | PBM binding z-score [3] | PBM binding z-score [4] | PBM binding z-score [5] | PBM binding z-score [6] | PBM binding z-score [7] | PBM binding z-score [8] | PBM binding z-score [9] | PBM binding z-score [10] | PBM binding z-score [11] | PBM binding z-score [12] | PBM binding z-score [13] | PBM binding z-score [14] | PBM binding z-score [15] | PBM binding z-score [16] | PBM binding z-score [17] | PBM binding z-score [18] |
| --- | --- | --- | --- | --- | --- | --- | --- | --- | --- | --- | --- | --- | --- | --- | --- | --- | --- | --- |
| GGAACGAGGGGAAGTTGATAGCAGAGTTTGATGG | 1.12 | 0.62 | 0.337 | 0.547 | 0.593 | 0.111 | 0.308 | -0.228 | 0.391 | 0.243 | 0.255 | -0.0496 | -0.0365 | 0.431 | 0.0141 | -0.105 | 0.182 | 0.565 |
| AGAATTAGGTTATACGTAGATCAGGGAAGAAAGT | 6.81 | 4.61 | 1.46 | 1.36 | 1.25 | 0.291 | 0.914 | 0.687 | 0.896 | 0.776 | 0.51 | 0.538 | 0.552 | 0.428 | 0.592 | 0.759 | 0.539 | 0.454 |
| TCTGCTAGGTCAGTTGGTCAGCTAGCGAGCTGCC | 2.78 | 3.15 | -0.34 | -0.0427 | -0.0101 | 0.114 | -0.917 | 0.452 | -1.22 | 3.38 | 2.51 | 2.7 | 3.71 | 0.477 | 0.644 | 1.18 | -0.284 | -0.49 |
| AATACAGGGCCACTAGGCCAGAGTAGGTACGAAT | 1.33 | 2.42 | 0.705 | 0.0878 | 0.246 | -0.239 | -0.266 | -0.268 | 0.415 | 0.772 | 0.294 | 0.551 | 0.711 | -0.4 | 0.289 | -0.0637 | -0.308 | 0.318 |
| TCTCGGAGGACACGAAGGTCAGAGCATTCCAGAG | 1.39 | 1.39 | -0.898 | -1.01 | 0.93 | 1.74 | 0.89 | 1.61 | 0.282 | 3.07 | 3.61 | 3.22 | 4.02 | 0.583 | 1.97 | 2.87 | 0.91 | 1.04 |
| ATCGAAAGGTCGTGAGGAGAGTATACAGAAAGGC | 0.395 | 1.64 | 1.22 | 1.09 | 2.69 | 3.21 | 0.666 | 4.09 | 0.902 | 3.91 | 2.56 | 4.52 | 4.04 | 1.59 | 5.22 | 2.7 | 0.251 | 0.69 |
| CCTGGTAGGTCATGGTCAGCTAATCTACAGTATG | 4.25 | 5.18 | 0.295 | 0.552 | 1.94 | 2.02 | -0.0799 | 2.83 | 0.611 | 3.81 | 3.07 | 4.23 | 4.8 | 0.728 | 3.62 | 2.22 | 0.615 | 0.706 |
| TCTAGCAGGCCAGAGGGTCCCTCAAGAGGTACGG | 0.4 | -0.351 | -0.654 | -1.83 | -0.97 | -0.673 | -1.06 | -0.482 | -1.2 | -0.136 | -0.677 | -0.337 | -0.396 | -0.214 | -0.191 | -0.666 | -1.29 | -0.908 |
| GCGACTGGGGCAGCAGCAGGTTACCATAACTTAA | 3.5 | 2.23 | -1.15 | -0.983 | -0.687 | -0.502 | -0.939 | -0.19 | -0.8 | 0.608 | 0.746 | 0.167 | 0.234 | -0.331 | -0.00155 | 0.651 | -0.162 | -0.595 |
| ACTCGGAGGACAAGGGTCAGAGCTACGCCAGTGA | 0.222 | 1.88 | -0.0175 | 0.0941 | 1.36 | 1.93 | -0.342 | 2.63 | 0.214 | 3.29 | 3.36 | 3.88 | 3.19 | 0.24 | 2.82 | 2.28 | 0.361 | 1.05 |
| AGTCTAAGTTCAGGACGAGGTAACGTAAAGCACG | -0.507 | 0.167 | 0.154 | 0.579 | 1.1 | 2.21 | 1.18 | 1.79 | 0.351 | 2.95 | 1.85 | 3.11 | 2.65 | 3.28 | 1.57 | 3.56 | 1.99 | 2.62 |
| CCTACTGGGCCCTTCAGAGGTCATTGATCATATG | 0.668 | 1.66 | -0.729 | -0.628 | 3.64 | 4.97 | 1.92 | 4.84 | 0.707 | 2.58 | 3.67 | 3.27 | 2.24 | -0.326 | 3.49 | 2.94 | 1.18 | 3.23 |
| ATCGAAATGTCGAAGGTGAGTATACCCACCCGAA | -1.11 | 0.391 | 0.818 | 0.244 | -0.161 | -0.253 | -0.511 | 0.116 | -0.269 | 0.495 | -0.167 | 0.233 | 0.587 | -0.753 | 0.434 | -0.023 | -0.43 | -0.0115 |
| AGCCAAAGTTCAGGACGAGGTAACGTAAAGCACG | -0.0528 | 1.03 | -0.637 | -0.0617 | 1.29 | 2.65 | 0.942 | 2.64 | 0.246 | 4.33 | 3.29 | 4.54 | 4.18 | 2.63 | 3.05 | 3.87 | 1.74 | 1.79 |
| GATACAGGGTCAAGGGCAGAGTACGCGTATTGAT | 2.9 | 4.2 | 0.998 | 0.413 | 2.15 | 4.01 | 0.827 | 4.22 | 0.496 | 4.77 | 3.91 | 5.63 | 5.26 | 2.38 | 6.19 | 3.7 | 1.49 | 3.28 |

Reference: the supplement of paper PMC6555819
